ANO1 block = inhibitors of mouse TMEM16A calcium-activated chloride channel. Q8BHY3. HEK293 TMEM16A/YFP iodide influx fluorescence, ionomycin. normalized B-score (activity score, 25-100; higher = stronger inhibition) at 10 µM. actives 1.2% (n = 310,000);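 active means ratio plate-corrected score three or more library SD toward inhibition, starting fluorescence score within five deviations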;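 further: score derived from kinetic fluorescence span divided by baseline fluorescence per well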
TMEM16A act = activators or potentiators of mouse TMEM16A chloride channel; Q8BHY3; HEK293 TMEM16A/YFP-H148Q/I152L, iodide quench fluorescence; stronger effect = lower value; B-score at 10 µM; actives 0.3% (n = 340,000);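 active means fluorescence-ratio B-score plate-corrected deviation score at least 3 library SD below zero, with starting fluorescence score within 5 deviations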;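 further: channel opened by trigger with iodide after compound preincubation; score built on the fluorescence ratio of max minus min over baseline; more negative score means more quench and so TMEM16A activation or potentiation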
CHT block = human CHT choline transport inhibition; actives 0.86% (n = 310,000); B-score at 10 µM; Q9GZV3; AID 488975; CHT-expressing cells, membrane potential dye, choline response; stronger effect = lower value;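 active means B-score over 3 SD under the library average, and starting fluorescence ratio not unusually high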;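 further: choline stimulus applied at its EC90 after an EC20 pre-addition; B-score computed on integrated fluorescence ratio after choline addition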
CHT PAM = human CHT allosteric activation; actives 0.49% (n = 310,000); B-score at 10 µM; CHT-expressing cells, membrane potential dye, choline EC20; stronger effect = higher value; LV-AA mutant CHT in HEK293 cells;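 active means initial fluorescence not abnormally high and integrated response B-score, plate-corrected, over 3 SD above library mean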
TMEM16A reconf = re-confirmation of mouse TMEM16A chloride channel inhibitors | HEK293 TMEM16A/YFP-H148Q, iodide quench fluorescence; ionomycin added to raise cell calcium | actives 39% (n = 2,300) | shares compounds with ANO1 block | AID 652189 | inhibition, % at 10 µM;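 active means mean duplicate percent inhibition, scaled so buffer wells are 0 and the reference blocker 100, over three buffer SD above buffer mean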
HEK293 Ca mobil = alters calcium mobilization in TMEM16A HEK293 cells, counter-screen; shares compounds with ANO1 block; actives 2% (n = 2,300); AID 652231; calcium response (% of ionomycin), % at 10 µM; TMEM16A/YFP HEK293, Fluo4 calcium mobilization;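 active means duplicate-averaged calcium signal over 20% of the ionomycin maximum, relative to buffer baseline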;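 further: each well's signal is peak minus trough fluorescence divided by its pre-addition baseline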
YFP-HEK293 quench = counter-screen for TMEM16A inhibitors: effect in parental YFP-HEK293 cells; 2,300 tested, under 10 active; shares compounds with ANO1 block; iodide YFP quench, ionomycin; YFP ratio F(max-min)/F0 at 10 µM;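 active means yellow fluorescent protein signal ratio exceeding the buffer control mean by over 5 SD of those controls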;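 further: ratio is mean of duplicate wells from kinetic YFP trace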
ClC-1 rat inh = selectivity of TMEM16A inhibitors: inhibition of rat ClC-1 chloride channel; shares compounds with ANO1 block; CHO ClC-1-YFP, iodide influx fluorescence quench; iodide control reads 0, buffer control 100; ratio percent, % at 10 µM; 2,300 tested, under 10 active; AID 652236;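 active means duplicate-mean ratio percent above the mean of iodide-only control wells, which defines zero, plus 5 of their SD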;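 further: higher percent means stronger block of ClC-1 iodide influx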
Target sequence (P35524 whole entry, looked up): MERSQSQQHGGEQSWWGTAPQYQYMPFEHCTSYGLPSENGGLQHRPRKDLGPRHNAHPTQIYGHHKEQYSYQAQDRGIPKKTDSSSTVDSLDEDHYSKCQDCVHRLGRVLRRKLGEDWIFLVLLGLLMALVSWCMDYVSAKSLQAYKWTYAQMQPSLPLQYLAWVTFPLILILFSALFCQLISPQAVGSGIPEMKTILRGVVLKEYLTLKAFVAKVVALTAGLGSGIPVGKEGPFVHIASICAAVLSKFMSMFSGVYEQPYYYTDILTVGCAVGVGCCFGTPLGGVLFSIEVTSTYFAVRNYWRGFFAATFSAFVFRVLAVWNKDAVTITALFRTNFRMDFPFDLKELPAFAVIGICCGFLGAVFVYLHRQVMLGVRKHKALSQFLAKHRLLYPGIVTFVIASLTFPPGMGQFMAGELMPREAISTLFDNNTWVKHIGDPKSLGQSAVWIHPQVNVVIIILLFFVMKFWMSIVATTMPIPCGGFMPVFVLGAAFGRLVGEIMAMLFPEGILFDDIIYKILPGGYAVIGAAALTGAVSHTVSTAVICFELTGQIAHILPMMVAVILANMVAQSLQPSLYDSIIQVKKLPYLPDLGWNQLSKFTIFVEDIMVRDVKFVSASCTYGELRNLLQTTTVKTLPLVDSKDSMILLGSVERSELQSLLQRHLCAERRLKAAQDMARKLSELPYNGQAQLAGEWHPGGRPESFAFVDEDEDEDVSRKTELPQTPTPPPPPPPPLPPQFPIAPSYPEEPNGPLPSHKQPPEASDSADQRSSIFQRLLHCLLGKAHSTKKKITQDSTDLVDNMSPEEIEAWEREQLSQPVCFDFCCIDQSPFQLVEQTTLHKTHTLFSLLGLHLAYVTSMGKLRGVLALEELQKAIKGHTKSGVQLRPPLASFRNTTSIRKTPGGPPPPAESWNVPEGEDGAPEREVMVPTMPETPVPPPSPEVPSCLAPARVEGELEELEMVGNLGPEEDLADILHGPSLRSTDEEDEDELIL
A number is an active result; - = inactive; . = not tested or not shown. Shown are actives, neighbours in structure and some others; about 2.3% of the full set was active somewhere.

SMILES	ANO1 block	TMEM16A act	CHT block	CHT PAM	TMEM16A reconf	HEK293 Ca mobil	YFP-HEK293 quench	ClC-1 rat inh
Nc1ncnc2c1ncn2[C@@H]1O[C@H](CO)C[C@H]1O	100	-	-	-	-	-	-	-
O=C(NCC(=O)N(c1cccc(F)c1)C(C(=O)NC1CCCC1)c1ccncc1)c1cccs1 (stereo not given)	-	-	-	-	.	.	.	.
CC(C)(C)c1cc(C(c2cccnc2)N2CCN(CCO)CC2)cc(C(C)(C)C)c1O (stereo not given)	100	-	-	-	68%	-	-	-
CCCc1cc(C(=O)NCc2ccccc2)no1	100	-	-	-	-	-	-	-
Cc1ccnc(NC(=O)c2cnc(Cl)c(Cl)c2)c1	-	-	-	-	.	.	.	.
CC(C)C(NC(=O)c1ccccc1)C(=O)OCn1nnc2ccccc2c1=O (stereo not given)	.	-	.	.	.	.	.	.
CC(NC(=O)c1cc(=O)[nH]c2ccccc12)c1ccccc1 (stereo not given)	-	-	-	-	.	.	.	.
Cc1ccc(NC(=O)C2=CCN(S(=O)(=O)c3ccc(F)cc3)CC2)c(C)c1	100	-	-	-	-	-	-	-
CC12CC(c3ccccc3O1)N(C(=O)c1ccco1)C(=S)N2c1ccc(F)cc1 (stereo not given)	-	-	-	-	-	-	-	-
COc1ccc(N=Cc2c(O)n(-c3ccc(OC)cc3)c(=O)c3ccccc23)cc1	-	-	-	-	.	.	.	.
C/C(=N\NC(=O)C1(C)CC1(Br)Br)c1cccc(NC(=O)c2ccc(C)o2)c1 (stereo not given)	25	-	-	-	-	-	-	-
CC1(C)CC(=O)C(CCC(=O)c2ccccc2)C(C)(C)N1 (stereo not given)	25	-	-	-	-	-	-	-
CCCN(CC(=O)Nc1ccccc1C)C(=O)c1ccc(Cl)c(S(=O)(=O)N2CCCC2)c1	-	-	-	-	.	.	.	.
Cc1cc(C)n2cc(CSc3nc4cc(Cl)ccc4o3)nc2n1	-	-	-	-	.	.	.	.
Cc1ccc(/C=C2\SC(=S)N(NS(=O)(=O)c3ccc(C)cc3)C2=O)cc1	-	-	-	-	.	.	.	.
CCOC(=O)C1=C(c2ccccc2)OC(N)=C(C#N)C1c1ccco1 (stereo not given)	25	-	-	-	-	-	-	-
COc1ccc2c(c1)CC/C(=C/c1ccco1)C2=O	-	-	-	-	-	-	-	-
CS(=O)(=O)c1ccc(-c2sc3ccccc3c2C(=O)N2CCN(c3ccc(F)cc3)CC2)cc1	.	-	.	.	.	.	.	.
Cc1ccc(C(=O)Nc2nc(=O)n(C(=O)c3ccccc3C)s2)cc1	25	-	-	-	26%	-	-	-
c1coc(CNc2nc3nonc3nc2NCc2ccco2)c1	25	-	-	-	-	-	-	-
Cc1cc(C)n(C(=O)c2ccc(S(=O)(=O)NCC3CCCO3)cc2)n1 (stereo not given)	-	-	-	-	-	-	-	-
CC(Oc1ccc(Cl)cc1)C(=O)NCCN1C(=O)S/C(=C\c2cccnc2)C1=O (stereo not given)	25	-	-	-	55%	-	-	-
CC(C)CC(=O)Nc1ccc(C(=O)COC(=O)Cc2n[nH]c(=O)c3ccccc23)cc1	.	-	.	.	.	.	.	.
COc1ccc(/C(O)=C/C(=O)C(=O)NNC(=O)C(O)(c2ccccc2)c2ccccc2)cc1	100	-10	-	-	20%	-	-	-
COc1ccc(-c2csc(NC(=O)Cc3ccccc3F)n2)cc1OC	100	-	-	-	-	-	-	-
SMILES	ANO1 block	TMEM16A act	CHT block	CHT PAM	TMEM16A reconf	HEK293 Ca mobil	YFP-HEK293 quench	ClC-1 rat inh
O=[N+]([O-])c1ccc(-c2nnc(-c3ccccc3)c(N3CCOCC3)n2)cc1	-	-	-	-	-	-	-	-
COc1ccc(C(CCNCc2ccccc2)c2ccc(F)cc2)cc1 (stereo not given)	-	-	-	-	.	.	.	.
CN1/C(=C\C(=O)CN2C(=O)NC3(CCCCCC3)C2=O)C(C)(C)c2ccccc21	-	-	-	-	-	-	-	-
COc1ccc(NC(=O)CSc2ccc(-c3cccnc3)nn2)cc1	-	-	-	-	.	.	.	.
COc1ccc(Cl)cc1C(=O)NNC(=O)CNC(=O)c1ccc(C)s1	.	-	.	.	.	.	.	.
CC(C)(C)c1ccc(OCc2ccc(C(=O)NCc3cccnc3)o2)cc1	100	-	-	-	-	-	-	-
CCOc1ccc(-c2nnc3ccc(SCc4ccc(C(=O)OC)o4)nn23)cc1	-	-	-	-	.	.	.	.
O=C(Nc1ccccc1)N1CCN(Cc2ccc3c(c2)OCO3)CC1	100	-	-	-	-	-	-	-
O=C(CSc1nc2ccccc2c(=O)n1CC1CCCO1)NCC1CCCO1 (stereo not given)	100	-	-	-	-	-	-	-
Nc1nc(SCC(=O)N2CCc3ccccc3C2)[nH]c(=O)c1-c1ccccc1	-	-	-	-	-	-	-	-
COc1cccc(C(=O)OCC(=O)Nc2ccc3c(c2)OCCO3)c1	.	-	.	.	.	.	.	.
Cc1ccc(C)c(N2CCN(S(=O)(=O)c3ccc4c(c3)NC(=O)CS4)CC2)c1	-	-	-	-	.	.	.	.
Cc1cc(C)n2nc(SCc3ncc(-c4ccccc4)o3)nc2n1	100	-	-	-	-	-	-	-
CC(C)c1cc(C(=O)N2CCCC(Nc3ccc(F)cc3)C2)n[nH]1 (stereo not given)	-	-	-	-	.	.	.	.
CC1C/C(=N/N=C2/NC(=O)CS2)CC(C)(C)C1 (stereo not given)	100	-	-	-	-	-	-	-
O=C(N[C@H]1C/C=C\C[C@H](CC(=O)N(CCO)Cc2ccccc2)C(=O)NC[C@H](c2ccccc2)OC1=O)OCC1c2ccccc2-c2ccccc21	.	-	.	.	.	.	.	.
C=CCSc1nnc(CCc2ccccc2)n1N	.	-	.	.	.	.	.	.
CN(C)C1(CNC(=O)C2CCN(S(=O)(=O)c3cc(Cl)ccc3Cl)CC2)CCCCC1	-	-	-	-	.	.	.	.
CCN(C1CCCCC1)S(=O)(=O)c1ccc(OC)c(C)c1	100	-	-	-	-	-	-	-
CCCc1cc(Nc2cccc(OC)c2)n2ncnc2n1	100	-	-	-	-	-	-	-
O=C1[C@@H]2C(c3ccccc3Cl)=NO[C@@H]2C(=O)N1Cc1ccccc1	-	-	-	-	.	.	.	.
COc1cc(CN(C)CC(=O)c2[nH]c(C)c(C(C)=O)c2C)ccc1OC(F)F	25	-	-	-	17%	-	-	-
CCOC(=O)c1ccc(-n2[nH]c(-c3ccccc3)cc2=O)cc1	100	-	-	-	-	-	-	-
Cc1cc(C)nc(N2N=C(C(C)(C)C)CC2=O)n1	-	-	-	-	-	-	-	-
Nc1cc(Cl)ccc1C(=O)OCC(=O)NC1CCCCCCC1	.	-	.	.	.	.	.	.
